In the library only some 2.7% were active in any assay of this set; here they are far more common.
A549 viability: counter-screen for Nrf2 inhibitors: cytotoxicity in A549 cells. A549 ARE-Fluc cells, CellTiter-Fluor viability, 18-24 h. Potency, µM (titrated, usually from 46 µM), for the others: at the top dose activity change, negative = cytotoxicity, most hits filed as inhibitors. actives 0.16% (n = 390,000); further: potency means the concentration at half of the fitted maximal effect; on the % scale 0 is the no-effect control and ±100 the full control effect
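A549 ARE_Fluc cells in 5% FBS OPTI-MEM were exposed to compounds in concentration-response for 18-24 h at 37 deg C. Viability was read by CellTiter-Fluor fluorescence (Ex 405/Em 525) after 30 min, before the luciferase read.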
IDH1 R132H inh: inhibitors of human mutant IDH1 R132H | actives 0.093% (n = 390,000) | Potency, µM (titrated, usually from 76.6 µM), inactives show at the top dose activity change, negative = inhibition, hits mostly inhibitors | AID 602179 | O75874 | IDH1-R132H enzyme, NADPH consumption, diaphorase/resazurin fluorescence; further: potency means the concentration at half of the fitted maximal effect; on the % scale 0 is the no-effect control and ±100 the full control effect; nearly all actives have a fitted effect of over 65% in size
Target sequence (O75874 whole entry R132H, stated change not applied): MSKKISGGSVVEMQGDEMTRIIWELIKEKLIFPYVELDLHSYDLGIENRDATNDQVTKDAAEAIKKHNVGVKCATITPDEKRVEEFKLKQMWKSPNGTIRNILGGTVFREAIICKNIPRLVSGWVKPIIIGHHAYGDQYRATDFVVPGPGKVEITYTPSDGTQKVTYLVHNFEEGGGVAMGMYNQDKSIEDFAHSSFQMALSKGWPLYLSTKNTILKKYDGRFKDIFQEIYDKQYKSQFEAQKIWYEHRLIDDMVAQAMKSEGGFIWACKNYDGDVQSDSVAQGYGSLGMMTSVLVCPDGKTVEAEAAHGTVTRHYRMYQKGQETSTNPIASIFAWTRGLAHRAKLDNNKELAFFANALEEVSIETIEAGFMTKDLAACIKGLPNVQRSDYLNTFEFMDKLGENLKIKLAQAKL
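IDH1-R132H (0.5 ug/mL dispensed) in pH 7.5 Tris buffer was preincubated 30 min with compound, then given a substrate mix of 0.016 mM NADPH and 2 mM alpha-KG for 80 min at room temperature; remaining NADPH was read by diaphorase/resazurin fluorescence.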
LDHA inh: blocks human lactate dehydrogenase A; AID 1347041; activity change, % (values are at about 110 or 230 µM); P00338; purified LDHA, NADH/diaphorase-resazurin fluorescence; hits give low values; actives 0.15% (n = 480,000); in the data active means activity change below about -30%; inconclusive means mostly about -25% to -30%;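 further: plate controls were DMSO wells for no effect and wells without enzyme for full effect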
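Enzyme activity of human lactate dehydrogenase 5 (2 nM; 0.06 mM NADH, 0.2 mM pyruvate, 5 min, RT) is measured via a resazurin/diaphorase fluorescence readout of residual NADH.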
Nrf2 activator: activators of Nrf2 (ARE) signaling; AREc32 ARE-luciferase reporter (MCF7-derived line), luminescence, 24 h; Potency, µM (series often up to 46.1 µM), for inactives: at the top dose activation, most hits filed as activators; actives 0.31% (n = 410,000); further: potency means the concentration at half of the fitted maximal effect; % of control where 0% means no effect; nearly all actives have a fitted effect of over 65% in size
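Luciferase luminescence (Steady-Glo, 30 min at room temperature) served as the read-out of ARE activation in AREc32 cells treated with compounds for 24 hr at 37 deg C.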
ALOX12 inh: ALOX12 (human) lipoxygenase inhibition | actives 1.1% (n = 580,000) | purified 12hLO, xylenol orange hydroperoxide absorbance | P18054 | Potency, µM (top dose mostly 108 µM), for the others: top-dose activity change, negative = inhibition, usual class: inhibitors | AID 1671190; further: potency means the concentration at half of the fitted maximal effect; on the % scale 0 is the no-effect control and ±100 the full control effect
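Purified human 12hLO (150 nM final) in 25 mM Hepes, 0.01% Triton X-100, pH 7.0 was preincubated 15 min at room temperature with compound. Then 40 uM arachidonic acid was added, 30 min. Hydroperoxide was read by Fe-XO absorbance ratio 573/405 nm.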
Nrf2 inh: blocks Nrf2 signaling; Potency, µM (titrated, usually from 46 µM), without a hit: top-dose activity change, negative = inhibition, hits mostly inhibitors; actives 2.1% (n = 360,000); A549 ARE-Fluc reporter, luciferase luminescence, 18-24 h; AID 504444; further: potency means the concentration at half of the fitted maximal effect; on the % scale 0 is the no-effect control and ±100 the full control effect; nearly all actives have a fitted effect of over 60% in size
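Reporter: ARE-Fluc in A549. Exposure: 18-24 h, 37 °C, 5% CO2, 5% FBS OPTI-MEM. Readouts: fluorescent cytotoxicity (CellTiter-Fluor), then luminescent Nrf2 signal after BugLite.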
Numbers without * were called inactive; ? = inconclusive; . = no result given; [ ] = dose if it differs, or a comment. Unless noted, the call rests on the fitted dose curve; in most records, active means well fitted curve in the direction sought with a large enough effect; inconclusive means small, poorly fitted or top-dose-only effect, or another doubt; inactive means no such curve, though single readings can be large; an effect the other way counts as inactive or inconclusive.

SMILES	A549 viability	IDH1 R132H inh	LDHA inh	Nrf2 activator	ALOX12 inh	Nrf2 inh
S=C(Nc1ccc(Cl)c(Cl)c1)N1CCN(c2ccccn2)CC1	0%	-2%	-3	5%	-26%	6%
Cc1ccc(C(=O)NC(=S)/C=C2\N(C)c3ccccc3C2(C)C)cc1	?	-4%	-9	0%	10µM*	18µM*
N#Cc1ccnc(N2CCN(C(=O)Nc3ccccc3)CC2)c1	.	.	3	.	42%	.
O=C(N/C=C/c1ccco1)OCc1ccccc1	3%	-13%	0	6%[9.22 µM]	40µM*	?
COc1ccc(C(=O)COc2ccc3c(c2)OCO3)cc1OC	.	.	-12	.	45µM*	.
C=CCNc1nc(-c2cc(C)n(-c3c(C)n(C)n(-c4ccccc4)c3=O)c2C)cs1	.	.	14	.	?	.
CCOc1c2c(c(-c3ccc4c(c3)OCO4)c3cc(OC)c(OC)cc13)C(=O)OC2	2.9µM*	.	2	.	.	1.8µM*
Cc1ccc(NC(=O)c2n[nH]c(=O)c3ccccc23)cc1S(=O)(=O)N1CCCCCC1	.	.	3	.	-20%	.
Cc1oc2c(c1C(=O)N1CCC(C)CC1)C(=O)c1ccccc1C2=O	?	-11%	29	-4%	-6%	26µM*
COc1cccc(NC(=S)N/N=C2/CCCCc3ccccc32)c1	7%	-2%	-7	3%	45µM*	?
CCc1c(C)nc2ncnn2c1Nc1ccc(C(C)=O)cc1	-1%	2%	-6	3%	0%	6%
Cc1ccc(C(=O)N2CCN(Cc3ccc4c(c3)OCO4)CC2)o1	11%	-3%	-1	0%	-26%	-3%
Cc1ccc(NC(=O)c2cc(S(=O)(=O)N3CCCCC3)cs2)cc1	-7%	-2%	-9	0%	0%[57.4 µM]	8.2µM*
O=c1c2c(-c3cccs3)csc2ncn1/N=C/c1ccc(OC(F)F)cc1	?	-1%	3	3%	0%	9.2µM*
CCc1nnc(NS(=O)(=O)c2ccc(NC(=S)NC(=O)c3ccccc3)cc2)s1	-10%	-3%	-12	1%	7.9µM*	?
CCC(C)NC(=S)NCCc1ccccc1 (centres undefined)	.	.	7	.	?	.
C[N+]1(CC(=O)OC2CCCCCCCCCCC2)CCCC1	-2%	6%	-9	7%	45µM*	-18%
CCOC(=O)C1=C(O)/C(=C\c2ccc(CNS(=O)(=O)c3ccc(Br)cc3)o2)N=C1C	-9%	-8%	23	-1%	45µM*	11%
O=C(O)c1cccc(CSc2nnc(-c3ccc(Cl)cc3)o2)c1	-1%	10%	-5	-2%	0%	9.2µM*
CC(OC(=O)c1ccccc1Br)C(=O)Nc1nc(-c2cccc([N+](=O)[O-])c2)cs1 (centres undefined)	-2%	1%	-5	3%	0%	4%
COc1ccc(C(=O)c2sc3nc(C)cc(-c4cccs4)c3c2N)cc1	?	-3%	-2	?	-14%	?
CC(=O)Oc1ccc(-c2ccc(C(=O)NC34CC5CC(CC(C5)C3)C4)cc2)cc1	.	.	-1	.	?	.
CCOc1ccccc1NC(=O)CCc1c[nH]c2ccccc12	.	.	4	.	-4%	.
COc1cc2c(cc1OC)CN(c1ccc(-c3ccccc3OC)nn1)CC2	-5%	1%	10	4%	.	18µM*
Fc1ccc(/C=N/Nc2ccccc2Cl)cc1F	.	.	13	.	?	.
SMILES	A549 viability	IDH1 R132H inh	LDHA inh	Nrf2 activator	ALOX12 inh	Nrf2 inh
O=C(COc1ccc2ccc(=O)oc2c1)NCC1(N2CCCCC2)CCCCC1	.	.	3	.	4%	.
Cc1ccc(NS(=O)(=O)c2ccc(C(=O)NNC(=O)c3ccccc3O)cc2)cc1	-7%	-6%	2	-1%	45µM*	15%
CCOC(=O)c1ccc(Nc2c(CC)c(C)nc3ncnn23)cc1	-18%	-5%	-3	-1%	19%	26µM*
CC(=O)c1ccc(-c2ccc([C@H]3[C@H]4C=CC[C@@H](C)[C@@H]4C(=O)N3Cc3ccccc3)c(F)c2)cc1	2%	-8%[38.3 µM]	-2	0%	-2%	?
CCC(CC)c1nnc(NC(=O)c2cc(S(=O)(=O)N(C)C)ccc2Cl)s1	.	.	19	.	9%	.
Cc1ccc(NC(=O)CN(C)S(=O)(=O)c2cccc3nsnc23)cc1Cl	2%	8%	-1	2%	?	18µM*
Cc1ccc(-c2nc(CNC(=O)[C@@H]3CCCN3)[nH]c2-c2ccccn2)cc1	.	.	.	.	72%	.
O=[N+]([O-])c1cc(C2Nc3cccc4cccc(c34)N2)ccc1Cl	-1%	3%	9	?	40µM*	9%
Cc1ccccc1Cn1nc(C)c(NC(=O)c2cc(-c3ccco3)on2)c1C	12%	-4%	-2	-1%	-22%	18%
Cc1cc(=O)n(CC(=O)NC(C)c2ccccc2)c2c1c(C)nn2C (centres undefined)	2%	-6%	-2	0%	50µM*	-9%
Cc1nc(-c2ccccc2)[nH]c(=O)c1Oc1ccc(Cl)cc1Cl	-9%	-3%	-9	-1%	0%	21µM*
COc1ccc(-n2ncc3c2CC(C)(C)CC3NC(=O)c2cc(C)[nH]n2)cc1 (centres undefined)	.	.	.	.	39%	.
COc1ccc(OC)c(CN2CCCn3nc(C)c(-c4cccnc4N4CCOCC4)c32)c1	.	.	.	.	24%	.
CC(=O)Nc1ccc(CN2CCn3c(nnc3C3CCNCC3)C2)cc1	.	.	.	.	11µM*	.
O=C(c1ccc(S(=O)(=O)N2CCCCCC2)cc1)N1CCN(Cc2ccccc2)CC1	-2%	3%	-2	0%	192%	?
O=C(Nc1cccc(S(=O)(=O)N2CCCC2)c1)c1cc(-c2ccccn2)nc2ccccc12	-1%	-7%	-2	0%	0%	9.2µM*
CCN(CC(=O)Nc1c(C(=O)OC)[nH]c2ccc(Cl)cc12)c1ccc2c(c1)OCO2	-20%	0%	4	6%	?	?
CCOC(=O)c1sc(NC(=O)CCSc2ccc(Cl)cc2)nc1C	.	.	9	.	-5%	.
Cc1ccc(/C=N/Nc2ncc(Cl)cc2Cl)s1	5.8µM*	1%	4	3%	3%	?
CC(C)c1nnc(NC(=O)CCS(=O)(=O)c2nc(-c3cccs3)cc(C(F)(F)F)n2)s1	?	0%	-7	-2%	0%	23µM*
N#CC1=C(N)Oc2c(ccc3ccccc23)C1c1ccsc1 (centres undefined)	?	2%	16	8.9µM*	-25%	?
COc1ccc(-c2[nH]c(-c3ccc(OC)c(OC)c3)nc2SCC(=O)Nc2ccccc2)cc1	?	-22%	5	4%	-29%	23µM*
CCOC(=O)c1ccc(N2C(=O)c3n[nH]c(C)c3C2c2ccc(OC)c(OC)c2)cc1 (centres undefined)	3%	0%	-3	0%	-5%	-3%

Bioassay records deposited in PubChem by National Center for Advancing Translational Sciences (NCATS).
